Drawing on PubChem BioAssay (EPA / NIEHS), this text covers AC50 and outcome for 16 compounds.

The term AC50 denotes the concentration at which the activity in the assay is half-maximal.

The structures appear in SMILES notation. Inconclusive results are not listed. More than one record can exist for a structure, and the calls need not agree. The source made the active and inactive calls. Rule for the calls: active = hit-call score of the fitted dose curve at least 0.9, where 1 is the maximum; inconclusive = response in the unintended direction; inactive = score below 0.9.

The subject of the first experiment is NCBI gene 100848466. Briefly: NVS_NR_bPR: NovaScreen (NVS) Nuclear Receptor Binding Assay for bovine Progextron Receptor (PR) (AID 2283343).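 For AC50: actives lower bound radioligand signal below DMSO meaning displacement of the label.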 In a few lines: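 Membranes from bovine uterus; radiolabelled ligand plus test chemical; 18 h; scintillation read-out. Activity = signal loss vs DMSO. Primary: 25 uM, duplicate; secondary: concentration series.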
Regarding `C#C[C@]1(O)CC[C@H]2[C@@H]3CCC4=CC(=O)CC[C@@H]4[C@H]3CC[C@@]21CC`, the half-maximal activity concentration (AC50) was 0.00453 µM (active).
The same measure, in the same setting: in the case of `O=C(c1ccc(O)cc1O)c1ccc(O)cc1O` it was 16.4 µM (active); in that of `CC(=O)S[C@@H]1CC2=CC(=O)CC[C@]2(C)[C@H]2CC[C@@]3(C)[C@@H](CC[C@@]34CCC(=O)O4)[C@H]12`, 1.53 µM (active); in that of `Cc1nn(C)c(Oc2ccccc2)c1C=NOCc1ccc(C(=O)OC(C)(C)C)cc1`, 11 µM (active).
For the compound `C[C@]12CC[C@@H]3c4ccc(O)cc4C[C@@H](CCCCCCCCCS(=O)CCCC(F)(F)C(F)(F)F)[C@H]3[C@@H]1CC[C@@H]2O` (some centres not stated), the compound was called inactive.
In the case of `Oc1ccc(C(c2ccc(O)cc2)C(Cl)(Cl)Cl)cc1`, the AC50 was 3.6 µM (active).

The target in another experiment is bovine Estrogen Receptor (ER), ESR1 (gene 407238) (UniProt P49884). Briefly: NVS_NR_bER: NovaScreen (NVS) Nuclear Receptor Binding Assay for bovine Estrogen Receptor (ER) (AID 2283345).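 Note: actives lower the bound radioligand count which means they displace the ER ligand.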 In short, it runs like this: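 Cell-free radioligand binding with receptor from bovine uterine membranes, read by scintillation counting 18 h after dosing. Loss of specific binding was scored against DMSO; primary screen at 25 uM in duplicate, actives then run as concentration series.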
Chain of bovine Estrogen Receptor (ER), ESR1 (gene 407238) (P49884 whole entry, looked up): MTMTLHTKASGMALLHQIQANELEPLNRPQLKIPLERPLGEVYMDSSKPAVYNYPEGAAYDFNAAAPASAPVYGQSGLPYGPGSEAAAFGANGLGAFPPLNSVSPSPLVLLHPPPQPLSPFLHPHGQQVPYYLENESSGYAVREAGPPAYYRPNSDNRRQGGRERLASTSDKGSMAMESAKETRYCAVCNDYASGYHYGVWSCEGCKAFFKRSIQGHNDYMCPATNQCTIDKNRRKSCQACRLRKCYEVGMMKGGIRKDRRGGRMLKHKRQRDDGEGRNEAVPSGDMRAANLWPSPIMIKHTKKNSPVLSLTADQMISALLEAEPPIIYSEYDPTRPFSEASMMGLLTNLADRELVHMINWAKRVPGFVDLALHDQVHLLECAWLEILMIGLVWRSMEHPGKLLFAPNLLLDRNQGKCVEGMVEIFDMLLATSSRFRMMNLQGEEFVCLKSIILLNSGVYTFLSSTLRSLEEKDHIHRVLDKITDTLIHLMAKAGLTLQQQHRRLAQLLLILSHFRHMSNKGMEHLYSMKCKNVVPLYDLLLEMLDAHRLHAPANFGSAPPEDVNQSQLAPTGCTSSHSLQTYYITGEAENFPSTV
For the compound `CC(C)(c1ccc(O)cc1)c1ccc(O)cc1`, the call was inactive.
For the compound `CCCCC(CC)CN1C(=O)C2C3C=CC(C3)C2C1=O` (configuration not stated), the compound was called inactive.
For `O=C(c1ccccc1)C1CCCCC1`, the result was inactive.
As for `CC(C)CCCCCCc1ccc(O)cc1`, the half-maximal activity concentration (AC50) is 16.7 µM (active) [middle of 4 runs].
As to `C[C@]12C[C@H](O)[C@H]3[C@@H](CCC4=CC(=O)CC[C@@]43C)[C@@H]1CC[C@@H]2C(=O)CO`, the compound was called inactive.
For `CC(=O)[C@H]1CC[C@H]2[C@@H]3CCC4=CC(=O)CC[C@]4(C)[C@H]3CC[C@]12C`, the AC50 was 12.4 µM (active) and the compound was called inactive.
Consider `CCOC(=O)c1ccc(O)cc1`, for which the result was inactive.
The same measure, in the same setting: under `COc1c(Cl)ccc(Cl)c1C(=O)O` stands “inactive”.
Same read-out and setting: under `N[C@@H](Cc1cc(I)c(Oc2ccc(O)c(I)c2)c(I)c1)C(=O)O` stands “inactive”; under `CC1(C)C(C=C(Cl)Cl)C1C(=O)OCc1cccc(Oc2ccccc2)c1` (configuration not stated), “inactive”.
